Consider eleven sequences from publication PMC8384837, “Expanding the binding specificity for RNA recognition by a PUF domain”.

Common to all, as to test: yeast three-hybrid, YBZ-1, SC-Leu-His + 0.5 mM 3-AT, 4 days
Holding throughout (details): tags: N-Gal4 AD-HA kept; label: inside an RPR1-promoter hybrid RNA with tandem MS2 sites; ssRNA

Assay [1] has as its target PUM1 PUF domain R7-NTG (Homo sapiens, UniProt Q14671 828-1176, S1079N;N1080T;E1083G). In outline: (§1)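 Matching RNA elements and Pumilio-1 PUF domain libraries, randomized at the three base-contacting residues of every repeat, were co-expressed from a centromeric plasmid in strain YBZ-1 (LexA–MS2 coat fusion, HIS3 reporter). The repeat regions were PCR-amplified and Illumina-sequenced from cells grown four days on SC-Leu (input) or SC-Leu-His + 0.5 mM 3-AT (selection). The interaction score is the log change in variant frequency from input to selection. It is computed in log2, with a pseudocount of 1 for absent variants.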

Assay [2] addresses PUM1 PUF domain R8-IWK (Homo sapiens, UniProt Q14671 828-1176, N1122I;Y1123W;Q1126K). Put shortly: as §1
The target in assay [3] is PUM1 PUF domain R5-KFG (Homo sapiens, UniProt Q14671 828-1176, C1007K;R1008F;Q1011G). In outline:
as §1

Assay [4] concerns the target PUM1 PUF domain R5-ERS (Homo sapiens, UniProt Q14671 828-1176, C1007E;Q1011S). In outline: as §1
In assay [5] the target is PUM1 PUF domain R5-DWG (Homo sapiens, UniProt Q14671 828-1176, C1007D;R1008W;Q1011G). Put shortly:
as §1

Assay [6] deals with PUM1 PUF domain R8-SFR (Homo sapiens, UniProt Q14671 828-1176, N1122S;Y1123F;Q1126R). Put shortly: as §1
Assay [7] deals with PUM1 PUF domain R3-MRE (Homo sapiens, UniProt Q14671 828-1176, C935M;Q939E). In outline:
as §1

For assay [8], the target named is PUM1 PUF domain R1-GFR (Homo sapiens, UniProt Q14671 828-1176, S863G;R864F;Q867R). Put shortly: as §1
The target in assay [9] is PUM1 PUF domain R1-KMS (Homo sapiens, UniProt Q14671 828-1176, S863K;R864M;Q867S). Put shortly:
as §1

The target in assay [10] is PUM1 PUF domain R1-KGA (Homo sapiens, UniProt Q14671 828-1176, S863K;R864G;Q867A). Put shortly:
as §1

PUM1 PUF domain R5-KFG, sequence (Q14671 828-1176 C1007K/R1008F/Q1011G): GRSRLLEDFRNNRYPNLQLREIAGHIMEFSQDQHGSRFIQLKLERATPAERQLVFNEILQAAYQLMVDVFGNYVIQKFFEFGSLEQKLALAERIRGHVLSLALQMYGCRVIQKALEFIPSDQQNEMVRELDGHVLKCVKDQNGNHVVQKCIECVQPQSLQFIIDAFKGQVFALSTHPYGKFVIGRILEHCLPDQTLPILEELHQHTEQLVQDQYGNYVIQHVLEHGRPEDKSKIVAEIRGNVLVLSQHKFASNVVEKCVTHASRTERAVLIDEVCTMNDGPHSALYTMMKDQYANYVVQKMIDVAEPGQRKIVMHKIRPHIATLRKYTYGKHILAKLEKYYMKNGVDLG
PUM1 PUF domain R5-ERS, sequence (Q14671 828-1176 C1007E/Q1011S): as the sequence (Q14671 828-1176 C1007K/R1008F/Q1011G) above, with K180E, F181R, G184S counted along it
PUM1 PUF domain R5-DWG, sequence (Q14671 828-1176 C1007D/R1008W/Q1011G): as the sequence (Q14671 828-1176 C1007K/R1008F/Q1011G) above, with K180D, F181W counted along it
PUM1 PUF domain R1-GFR, sequence (Q14671 828-1176 S863G/R864F/Q867R): as the sequence (Q14671 828-1176 C1007K/R1008F/Q1011G) above, with S36G, R37F, Q40R, K180C, F181R, G184Q counted along it
PUM1 PUF domain R8-SFR, sequence (Q14671 828-1176 N1122S/Y1123F/Q1126R): as the sequence (Q14671 828-1176 C1007K/R1008F/Q1011G) above, with K180C, F181R, G184Q, N295S, Y296F, Q299R counted along it
PUM1 PUF domain R3-MRE, sequence (Q14671 828-1176 C935M/Q939E): as the sequence (Q14671 828-1176 C1007K/R1008F/Q1011G) above, with C108M, Q112E, K180C, F181R, G184Q counted along it
PUM1 PUF domain R1-KGA, sequence (Q14671 828-1176 S863K/R864G/Q867A): as the sequence (Q14671 828-1176 C1007K/R1008F/Q1011G) above, with S36K, R37G, Q40A, K180C, F181R, G184Q counted along it
PUM1 PUF domain R8-IWK, sequence (Q14671 828-1176 N1122I/Y1123W/Q1126K): as the sequence (Q14671 828-1176 C1007K/R1008F/Q1011G) above, with K180C, F181R, G184Q, N295I, Y296W, Q299K counted along it
PUM1 PUF domain R1-KMS, sequence (Q14671 828-1176 S863K/R864M/Q867S): as the sequence (Q14671 828-1176 C1007K/R1008F/Q1011G) above, with S36K, R37M, Q40S, K180C, F181R, G184Q counted along it
PUM1 PUF domain R7-NTG, sequence (Q14671 828-1176 S1079N/N1080T/E1083G): as the sequence (Q14671 828-1176 C1007K/R1008F/Q1011G) above, with K180C, F181R, G184Q, S252N, N253T, E256G counted along it

Turning to “GGCUAGAACUAGUGGAUCCCCCGGCGCCCGGCGGCUCGAGCCCGGGUAAGUUUAAAUAGUCUGCAUGCCGCCGGGCGCCAUGCCUGCAGGUCGACUCUAGAAAACAUG”, in assay [1], the binding signal was 5.69 log2 enrichment (interaction score).

Turning to “GGCUAGAACUAGUGGAUCCCCCGGCGCCCGGCGGCUCGAGCCCGGGUAAGGGUAAAUAGUCUGCAUGCCGCCGGGCGCCAUGCCUGCAGGUCGACUCUAGAAAACAUG”, the binding signal in [2] is 2.04 log2 enrichment (interaction score).

For “GGCUAGAACUAGUGGAUCCCCCGGCGCCCGGCGGCUCGAGCCCGGGUAAGUGUCAAUAGUCUGCAUGCCGCCGGGCGCCAUGCCUGCAGGUCGACUCUAGAAAACAUG”, the values for the binding signal in [3], in [4] and in assay [5] were 5.1 log2 enrichment (interaction score), 0.61 log2 enrichment (interaction score) and 2.09 log2 enrichment (interaction score), respectively.

Consider “GGCUAGAACUAGUGGAUCCCCCGGCGCCCGGCGGCUCGAGCCCGGGUAAGUGUAAAUAGUCUGCAUGCCGCCGGGCGCCAUGCCUGCAGGUCGACUCUAGAAAACAUG”, for which the binding signal in [6] is 5.31 log2 enrichment (interaction score); in assay [3], 3.88 log2 enrichment (interaction score); in [4], 3.92 log2 enrichment (interaction score); in [5] it was 2.74 log2 enrichment (interaction score).

For “GGCUAGAACUAGUGGAUCCCCCGGCGCCCGGCGGCUCGAGCCCGGGUAAGCGUAAAUAGUCUGCAUGCCGCCGGGCGCCAUGCCUGCAGGUCGACUCUAGAAAACAUG”, in assay [6], the binding signal is 4.79 log2 enrichment (interaction score).

For “GGCUAGAACUAGUGGAUCCCCCGGCGCCCGGCGGCUCGAGCCCGGGUAAGUGUUAAUAGUCUGCAUGCCGCCGGGCGCCAUGCCUGCAGGUCGACUCUAGAAAACAUG”, the binding signal was 5.35 log2 enrichment (interaction score) in [3] and 5.02 log2 enrichment (interaction score) in assay [5].

For the sequence “GGCUAGAACUAGUGGAUCCCCCGGCGCCCGGCGGCUCGAGCCCGGGUAAGUGUAAUUAGUCUGCAUGCCGCCGGGCGCCAUGCCUGCAGGUCGACUCUAGAAAACAUG”, the binding signal in [7] is 0.23 log2 enrichment (interaction score).

In the case of “GGCUAGAACUAGUGGAUCCCCCGGCGCCCGGCGGCUCGAGCCCGGGUAAGUGUAAAUUGUCUGCAUGCCGCCGGGCGCCAUGCCUGCAGGUCGACUCUAGAAAACAUG”, the binding signal was 2.65 log2 enrichment (interaction score) in assay [8], 3.69 log2 enrichment (interaction score) in assay [9] and 3.21 log2 enrichment (interaction score) in assay [10].

For the sequence “GGCUAGAACUAGUGGAUCCCCCGGCGCCCGGCGGCUCGAGCCCGGGUAAGUGUAAGUAGUCUGCAUGCCGCCGGGCGCCAUGCCUGCAGGUCGACUCUAGAAAACAUG”, the binding signal in assay [7] is 5.14 log2 enrichment (interaction score).

Turning to “GGCUAGAACUAGUGGAUCCCCCGGCGCCCGGCGGCUCGAGCCCGGGUAAGUGUAAAUCGUCUGCAUGCCGCCGGGCGCCAUGCCUGCAGGUCGACUCUAGAAAACAUG”, the binding signal is 5.46 log2 enrichment (interaction score) in assay [8] and 3.08 log2 enrichment (interaction score) in assay [10].

Turning to “GGCUAGAACUAGUGGAUCCCCCGGCGCCCGGCGGCUCGAGCCCGGGUAAGUGUGAAUAGUCUGCAUGCCGCCGGGCGCCAUGCCUGCAGGUCGACUCUAGAAAACAUG”, the binding signal in [4] is 2.69 log2 enrichment (interaction score); in assay [5], 4.74 log2 enrichment (interaction score).
